# B1: unnamed (peptide)
# chain: MTKTPETSPPKRPMG
# Experiments:
# Assay in all cases: SPOT peptide array binding signal intensity (averaged, normalized) (arbitrary units (background-subtracted, floor 0; scale differs between SH3 domains)); higher = stronger binding of the SH3 domain to the peptide
# ScBbc1 = biological target: ScBbc1
# In short: (§1)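 GST-fused SH3 domains from four yeast species were expressed in E. coli BL21(DE3), purified on glutathione Sepharose and incubated at 10 μg/ml overnight at 4°C in TBS-based blocking buffer on cellulose membranes carrying synthetic 15-mer peptides, with cysteines replaced by serines. Bound protein was detected with anti-GST antibody, an HRP anti-mouse secondary and luminol, then imaged and quantified with Genespotter. Binding signal is the normalized, background-subtracted spot intensity averaged over replicates, in arbitrary units that differ between domains.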
# ScBem1-D1 = biological target: ScBem1-D1
# In short: as §1
# ScBzz1-D1 = biological target: ScBzz1-D1
# In short: as §1
# ScBzz1-D2 = biological target: ScBzz1-D2
# In short: as §1
# ScCyk3 = biological target: ScCyk3
# In short: as §1
# ScFus1 = biological target: ScFus1
# In short: as §1
# ScHof1 = biological target: ScHof1
# In short: as §1
# ScHse1 = biological target: ScHse1
# In short: as §1
# ScLsb1 = biological target: ScLsb1
# In short: as §1
# ScLsb2 = biological target: ScLsb2
# In short: as §1
# ScLsb3 = biological target: ScLsb3
# In short: as §1
# ScLsb4 = biological target: ScLsb4
# In short: as §1
# ScMyo3 = biological target: ScMyo3
# In short: as §1
# ScMyo5 = biological target: ScMyo5
# In short: as §1
# ScNbp2 = biological target: ScNbp2
# In short: as §1
# ScPex13 = biological target: ScPex13
# In short: as §1
# ScRvs167 = biological target: ScRvs167
# In short: as §1
# ScSho1 = biological target: ScSho1
# In short: as §1
# ScSla1-D1-D2 = biological target: ScSla1-D1-D2
# In short: as §1
# ScSla1-D3 = biological target: ScSla1-D3
# In short: as §1
# SpAbp1-D1 = biological target: SpAbp1-D1
# In short: as §1
# SpBbc1 = biological target: SpBbc1
# In short: as §1
# SpBzz1-D1 = biological target: SpBzz1-D1
# In short: as §1
# SpBzz1-D2 = biological target: SpBzz1-D2
# In short: as §1
# SpCyk3 = biological target: SpCyk3
# In short: as §1
# SpHof1 = biological target: SpHof1
# In short: as §1
# SpHof1-2 = biological target: SpHof1-2
# In short: as §1
# SpHof1-3 = biological target: SpHof1-3
# In short: as §1
# SpHse1 = biological target: SpHse1
# In short: as §1
# SpLsb1 = biological target: SpLsb1
# In short: as §1
# SpLsb4 = biological target: SpLsb4
# In short: as §1
# SpMyo1 = biological target: SpMyo1
# In short: as §1
# SpNbp2 = biological target: SpNbp2
# In short: as §1
# SpPex13 = biological target: SpPex13
# In short: as §1
# SpRvs167 = biological target: SpRvs167
# In short: as §1
# SpSla1-D1-D2 = biological target: SpSla1-D1-D2
# In short: as §1
# SpSla1-D3 = biological target: SpSla1-D3
# In short: as §1
binder,measurement,setting,value
B1,SPOT peptide array binding signal intensity,ScBbc1,0.5
same,SPOT peptide array binding signal intensity,ScBem1-D1,≤ 0
same,SPOT peptide array binding signal intensity,ScBzz1-D1,1
same,SPOT peptide array binding signal intensity,ScBzz1-D2,6
same,SPOT peptide array binding signal intensity,ScCyk3,≤ 0
same,SPOT peptide array binding signal intensity,ScFus1,≤ 0
same,SPOT peptide array binding signal intensity,ScHof1,1.25
same,SPOT peptide array binding signal intensity,ScHse1,18.5
same,SPOT peptide array binding signal intensity,ScLsb1,6.5
same,SPOT peptide array binding signal intensity,ScLsb2,2.5
same,SPOT peptide array binding signal intensity,ScLsb3,45.5
same,SPOT peptide array binding signal intensity,ScLsb4,10
same,SPOT peptide array binding signal intensity,ScMyo3,1860
same,SPOT peptide array binding signal intensity,ScMyo5,462
same,SPOT peptide array binding signal intensity,ScNbp2,25
same,SPOT peptide array binding signal intensity,ScPex13,24.2
same,SPOT peptide array binding signal intensity,ScRvs167,7.17
same,SPOT peptide array binding signal intensity,ScSho1,≤ 0
same,SPOT peptide array binding signal intensity,ScSla1-D1-D2,62.5
same,SPOT peptide array binding signal intensity,ScSla1-D3,65.2
same,SPOT peptide array binding signal intensity,SpAbp1-D1,3
same,SPOT peptide array binding signal intensity,SpBbc1,0.5
same,SPOT peptide array binding signal intensity,SpBzz1-D1,30.5
same,SPOT peptide array binding signal intensity,SpBzz1-D2,1.25
same,SPOT peptide array binding signal intensity,SpCyk3,1
same,SPOT peptide array binding signal intensity,SpHof1,18.5
same,SPOT peptide array binding signal intensity,SpHof1-2,18.2
same,SPOT peptide array binding signal intensity,SpHof1-3,≤ 0
same,SPOT peptide array binding signal intensity,SpHse1,13
same,SPOT peptide array binding signal intensity,SpLsb1,2.5
same,SPOT peptide array binding signal intensity,SpLsb4,285
same,SPOT peptide array binding signal intensity,SpMyo1,446
same,SPOT peptide array binding signal intensity,SpNbp2,5.5
same,SPOT peptide array binding signal intensity,SpPex13,≤ 0
same,SPOT peptide array binding signal intensity,SpRvs167,18.5
same,SPOT peptide array binding signal intensity,SpSla1-D1-D2,4
same,SPOT peptide array binding signal intensity,SpSla1-D3,17

# From the supplement of paper PMC4466140
